Assay results published in article PMC4336329 (PLoS ONE, 2015).
Out of some 310,000 compounds screened, about 2,200 (0.71%) showed an effect of 50% or more. The effect is printed as a negative number. This is one part of a sample in which strong results are shown more often than they occur.

Biological target: human ether-à-go-go-related gene (hERG) potassium channel (human, UniProt Q12809)
Test: primary screen, population patch clamp on CHO cells stably expressing hERG; higher = less effect of the substance

Sequence of human ether-à-go-go-related gene (hERG) potassium channel (Q12809 whole entry, looked up): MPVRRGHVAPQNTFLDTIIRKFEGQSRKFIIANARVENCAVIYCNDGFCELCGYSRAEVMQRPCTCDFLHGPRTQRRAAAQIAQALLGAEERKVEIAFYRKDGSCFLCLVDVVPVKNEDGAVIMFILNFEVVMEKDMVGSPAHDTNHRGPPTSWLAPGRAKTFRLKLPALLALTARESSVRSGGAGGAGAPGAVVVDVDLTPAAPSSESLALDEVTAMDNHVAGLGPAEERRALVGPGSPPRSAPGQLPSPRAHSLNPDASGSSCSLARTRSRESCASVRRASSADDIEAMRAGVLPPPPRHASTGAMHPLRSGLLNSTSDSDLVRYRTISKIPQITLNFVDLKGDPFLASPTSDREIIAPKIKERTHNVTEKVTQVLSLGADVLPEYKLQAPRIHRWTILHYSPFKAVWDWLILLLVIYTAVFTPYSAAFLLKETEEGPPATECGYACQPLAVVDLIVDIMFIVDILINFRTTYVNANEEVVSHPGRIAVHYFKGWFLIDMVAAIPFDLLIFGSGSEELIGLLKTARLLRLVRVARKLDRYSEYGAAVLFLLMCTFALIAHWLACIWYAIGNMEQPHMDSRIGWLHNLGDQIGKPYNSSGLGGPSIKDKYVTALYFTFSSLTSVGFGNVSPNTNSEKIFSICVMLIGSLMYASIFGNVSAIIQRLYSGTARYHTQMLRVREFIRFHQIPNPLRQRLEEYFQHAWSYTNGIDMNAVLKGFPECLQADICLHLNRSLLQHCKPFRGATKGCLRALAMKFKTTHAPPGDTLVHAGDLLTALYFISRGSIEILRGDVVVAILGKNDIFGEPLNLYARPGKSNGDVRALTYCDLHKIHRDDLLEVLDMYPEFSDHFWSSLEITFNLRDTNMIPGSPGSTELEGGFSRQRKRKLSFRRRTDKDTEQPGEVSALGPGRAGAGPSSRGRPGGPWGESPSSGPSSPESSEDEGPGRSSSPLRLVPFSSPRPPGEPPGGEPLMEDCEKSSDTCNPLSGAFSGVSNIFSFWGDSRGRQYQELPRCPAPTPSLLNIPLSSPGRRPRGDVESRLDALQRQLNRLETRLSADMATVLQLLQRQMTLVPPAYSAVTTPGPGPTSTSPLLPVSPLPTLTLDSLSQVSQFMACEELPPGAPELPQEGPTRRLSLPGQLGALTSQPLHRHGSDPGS

SMILES | hERG current change (%, negative = inhibition) at 1uM [%]
O=C(OCC(=O)N1CCCC1)c1c(Cl)ccc(Cl)c1Cl | 9.45
O=c1[nH]c2ccccc2n1CCCN1CCC(n2c(=O)[nH]c3cc(Cl)ccc32)CC1 | -46.8
Cc1nc(NCCC(C)C)c2nnn(Cc3ccccc3)c2n1 | 11.3
CC(C)[C@H]1CN=C2N(CCNC(=O)CCC3CCCCC3)[C@H](Cc3ccc(O)cc3)CN21 | -2.53
Cc1ccccc1[C@]1(C)ON(c2ccccc2C(F)(F)F)C1=O | 14.2
COc1ccccc1C1=NOC(C(=O)N2CCN(C(=O)c3ccco3)CC2)C1 (stereo not shown) | 8.33
CCN(CC)CCSc1nnc2c3ccccc3n(Cc3ccccc3)c2n1 | -73.4
CCOC(=O)C1(Cc2cccc(F)c2)CCN(Cc2cn(CC)nc2C)CC1 | -6.14
c1ccc(CSc2nnc(-c3ccco3)n2Cc2ccccc2)cc1 | -6.43
CN(C(=O)c1ccc2c(c1)OCO2)C1CCCCC1 | 6.85
CCOc1ccc2nc(N3CCC(C(=O)N4CCN(c5ccccn5)CC4)CC3)sc2c1 | -17.4
O=C(NCC1(N2CCCCC2)CCCCC1)C1CC(=O)N(c2ccc3c(c2)OCCO3)C1 (stereo not shown) | 14.3
CC(=O)c1ccc2c(c1)OCCOCCOCCOCCO2 | -3.2
O=C(Nc1cccc(Cl)c1N1CCOCC1)c1ccc([N+](=O)[O-])o1 | 3.63
CCc1ccccc1NC(=O)/C(=C/c1ccccc1)c1ccccc1 | -4.2
Cc1cc(C)c2cc(CN(CCO)C(=O)Nc3ccc(Cl)cc3)c(=O)[nH]c2c1 | 3.03
COCCNc1c2c(nc3ccccc13)CCC2.Cl | -41.5
COCCNC(=S)N1CCN(c2ccc(Cl)cc2)CC1 | 1.27
COCCNC(=O)c1cccc(OC2CCN(Cc3ccc(OC(F)F)cc3)CC2)c1 | -75.4
COC(=O)C(C(=O)Nc1cccc(Cl)c1C)C1CCCC1 (stereo not shown) | 5.04
CC(=O)N1CCN(c2ccccc2NC(=O)c2ccc(-c3cccc([N+](=O)[O-])c3)o2)CC1 | -81.6
O=C(NCCS(=O)(=O)N1CCN(c2ccccc2F)CC1)C1CC(=O)N(c2ccc(F)cc2)C1 (stereo not shown) | 5.78
COc1ccccc1N1CCN(CCN(C(=O)c2ccc(F)cc2)c2ccccn2)CC1.Cl | -57.8

SMILES | hERG current change (%, negative = inhibition) at 1uM [%]
COc1ccc(C(=O)C2CCCN(Cc3c[nH]c4ccccc34)C2)c(OC)c1 (stereo not shown) | -58.8
COC(=O)C1=C(c2cc3ccccc3o2)C[C@@H]2CC[C@H]1N2C(=O)N1CCCC1 | 7.5
Cn1cccc1/C=N/N1CCN(Cc2ccc(Cl)cc2)CC1 | 3.9
Cc1ccc(S(=O)(=O)Nc2ccc3c(c2)nc(CN2CCCC2)n3C)cc1 | -9.18
COC(=O)c1[nH]c2ccc(Cl)cc2c1NC(=O)CCN1CCN(C2CCCCC2)CC1 | -69.5
O=C(c1ccco1)N1CCCN(Cc2nc(Cc3ccccc3)no2)CC1 | 1.8
CCCCN(Cc1ccccc1)C1CCN(CCc2ccccc2)CC1 | -13.4
COc1cc(C2C(C#N)=C(N)Oc3cc(C)oc(=O)c32)cc(OC)c1OC (stereo not shown) | 20.5
CC1CCC(C(C)C)C(OC(=O)Cn2c(-c3ccc(Cl)cc3)[n+](C)c3ccccc32)C1.[Cl-] (stereo not shown) | -58
COc1cc(/C(C)=N/N2CCN(Cc3ccc(C)cc3)CC2)ccc1O | -3.97
Cc1cc(N2CCN(C(c3ccccc3)c3ccccc3)CC2)n2ncnc2n1 | 8.18
CC1CCN(CCOc2ccc(C(=O)c3ccccc3)cc2)CC1.O=C(O)C(=O)O | 3.49
Cc1ccc(C(=O)N/C(=C\c2ccc(F)cc2)C(=O)NCCN2CCOCC2)cc1 | -79.1
O=C(NCc1ccncc1)/C(=C\c1ccc(F)cc1)NC(=O)c1ccccc1 | -52.3
C/C(=N\NC(=O)CN1CCN(S(=O)(=O)c2ccc(C)cc2)CC1)c1ccc(O)cc1 | 9.16
CC(=O)Nc1ccc(SC[C@H](CC(C)C)N2CCN(CCc3ccccc3)CCC2=O)cc1 | -26.2
OCCC1CN(C2CCN(c3ccccc3F)CC2)CCN1Cc1ccccc1 (stereo not shown) | -1.66
O=C(c1cnn2c(C(F)(F)F)cc(-c3ccco3)nc12)N1CCCc2ccccc21 | -1.81
CCOC(=O)c1sc2nc[nH]c(=O)c2c1C | 12.6
CSCCC(NC(=O)OCc1ccccc1)C(=O)NCc1cccnc1 (stereo not shown) | 9.52
COC(=O)c1ccccc1NC(=O)CN1CCCCCC1 | 16.5
Cc1cc(C(=O)N2CCCC(N3CCN(c4cccc(Cl)c4)CC3)C2)no1 (stereo not shown) | 10.5
CCOc1ccc(CN2CCN(Cc3ccc4cc(F)ccc4n3)CC2CCO)cc1 (stereo not shown) | -79.3

SMILES | hERG current change (%, negative = inhibition) at 1uM [%]
COc1ccc(/C=C2\N=C3CCCCCN3C2=O)cc1OC | 14.8
Nc1nc(Cn2nnc(-c3ccccc3F)n2)nc(N2CCOCC2)n1 | -53.8
CCCN1CCC(=O)N([C@H](CSc2ccccc2)c2ccccc2)CC1 | -82.2
OC1CCCN(Cc2cccc3ccccc23)C1 (stereo not shown) | 14.7
Cc1ccccc1NC(=O)NCCc1ccc(Cl)cc1 | 8.42
N#Cc1ccc(N2CCOCC2)nc1 | 1.37
Br.CCn1c2c(c(=N)c3c1CCC3)CCCC2 | 4.22
Cc1cc(C)c(-c2cc(C(F)(F)F)no2)c(=O)[nH]1 | 12.2
O=C1N=c2ccccc2=C1c1sc(=S)n(CC2CCCO2)c1O (stereo not shown) | 10.8
Cc1ccc(N2CC(C(=O)Nc3ccc(S(=O)(=O)N4CCOCC4)cc3)CC2=O)cc1Cl (stereo not shown) | 7.84
c1ccc(SCCOCCN2CCc3ccccc3C2)cc1 | -62.7
CCCCCCN1C=CC=C/C1=C\C=C(C#N)C#N | -69.9
CCCn1c(SCC(=O)Nc2ccccc2OC)nnc1-c1ccco1 | -18.2
Cc1ccccc1Cn1c(=O)n(CCC(=O)NCc2ccc3c(c2)OCO3)c(=O)c2ccccc21 | 16.7
COc1ccc(CN2CCN(Cc3ccc(C(F)(F)F)cc3)CC2)c(OC)c1.O=C(O)C(=O)O | -66.6
CC(=O)c1ccc(N2CCN(C(=O)C3CCCN3S(=O)(=O)c3cccc4nsnc34)CC2)cc1 (stereo not shown) | 14.6
CC(C)(C)C(=O)Nc1ccc2oc(-c3cc(F)c(F)cc3Cl)nc2c1 | 15.8
CCCCN1C2CCCC1CC(NC(=O)c1cccc(OC)c1)C2 (stereo not shown) | -2.96
O=C(c1cc2c([nH]c1=O)CCCC2)N1CCc2c([nH]c3ccccc23)C1c1ccccc1F (stereo not shown) | 7.44
O=C(c1ccccc1Br)N1CCCC(c2nc(-c3cccs3)no2)C1 (stereo not shown) | 13.2
CC(=O)Nc1ccc(C(=O)NC2CCCC2)cc1 | 6.35
Cn1c(CN2CCCCC2)nc2cc(NS(=O)(=O)c3ccc(Cl)cc3)ccc21 | -9.75
COc1ccc(Oc2nc(SC)nc3ccccc23)cc1 | 2.03

SMILES | hERG current change (%, negative = inhibition) at 1uM [%]
CCOC(=O)CCNC(=O)N1CCCC(CNS(=O)(=O)Cc2ccccc2)C1 (stereo not shown) | 8.76
Cc1ccccc1C(=O)c1cccn1CC(=O)NCCCN1CC(C)CC(C)C1 (stereo not shown) | -59
CCOC(=O)c1cnc2ccc(OCC)cc2c1NCc1ccccc1 | -12.8
Cc1cccc(N2CCN(C(=O)c3cc4c(=O)[nH]c5ccccc5c4n3C)CC2)c1C | 11.2
O=c1[nH]c2cc3c(cc2cc1CN(Cc1ccco1)C(=S)NCC1CCCO1)OCCO3 (stereo not shown) | 15.1
COc1ccc(C[C@H]2CN3C(=NC[C@H]3C)N2CCNC(=O)CCC2CCCCC2)cc1 | -51.9
Cl.OC(COc1ccccc1)CN1CCC(Cc2ccccc2)CC1 (stereo not shown) | -78
Nc1nnc(SCc2nc3scc(-c4ccccc4)c3c(=O)[nH]2)s1 | 15.6
COC(=O)c1cccc(NC(=O)c2ccc(S(=O)(=O)N3CCN(C)CC3)cc2)c1 | 16.5
COc1ccc(N2CCN(CCC(N)=O)CC2)cc1 | 14.6
Cc1ccc(S(=O)(=O)N2CCN(c3ccccc3)CC2)cc1C | 12.5
CCN(CC1CCCO1)C(=O)c1cc(COc2ccc(F)cc2F)on1 (stereo not shown) | 2.73
CCOC(=O)Nc1ccc2c(c1)Nc1ccccc1S2 | 9.07
O=C(NCc1ccco1)c1n[nH]c(=O)c2ccccc12 | 11.8
CCOC(=O)C1(C)/C(=N/Nc2ccccc2)C(=O)C(=O)N1c1ccccc1 (stereo not shown) | -3.13
O=[N+]([O-])c1ccc(C(O)CN2CCN(Cc3ccccc3)CC2)cc1 (stereo not shown) | -73
O=[N+]([O-])c1cc(C(F)(F)F)ccc1NC1CCN(Cc2ccccc2)CC1 | 3.28
CCN(CC(=O)NCc1ccc(Cl)cc1)C(=O)NCc1ccc(Cl)cc1 | -54.1
Cc1cc(N2CCN(S(=O)(=O)c3ccc4ccccc4c3)CC2)n2ncnc2n1 | -48.4
CNNC(=S)NCCC1=CCCCC1 | 10.2
CN1CCN(NC(=S)NC2CCCCC2)CC1 | 3.73
CCOC(=O)c1ccc(NC(=O)c2nc[nH]c2C(=O)NCCCNC(=O)c2[nH]cnc2C(=O)Nc2ccc(C(=O)OCC)cc2)cc1 | 13.8
